# The list is not random: actives were taken first. Their share in the collection is about 14%.
# Pf growth 96h = Primary qHTS for delayed death inhibitors of the malarial parasite plastid, 96 hour incubation. Potency, µM (highest dose often 28.7 µM), without a hit: top-dose activity change, negative = inhibition, actives largely listed as inhibitors. P. falciparum luciferase reporter growth, 96 h. AID 504834, 2011. 320,000 tested, 6.9% active; further: potency means the concentration at half of the fitted maximal effect
#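 Infected RBCs, 2% Hct / 0.05% parasitemia final; luciferase-reporter P. falciparum; cpd 96 h, 37 C, 5% CO2; luciferase detection reagent; luminescence.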
# HCV inh = qHTS Assay for Inhibitors of Hepatitis C Virus (HCV). AID 651820, 2012. Potency, µM (titrated, usually from 41.8 µM), for the others: at the top dose activity change, negative = inhibition, hits mostly inhibitors. Huh7.5.1 HCVcc-Cre infection, luciferase reporter, 44 h. 340,000 tested, 3.4% active; further: potency means the concentration at half of the fitted maximal effect
#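 A cell-based infection assay in which seeded cells (1,000 per well) receive test compound after 4 h, are inoculated with HCVcc-Cre at approximately 0.5 moi, and are incubated 44 h before luminescence detection.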
# HCMV antiviral = qHTS Assay for inhibitors of the human cytomegalovirus (HCMV); HFF cells, HCMV-luciferase reporter, 72 h; stronger effect = lower value; activity change, negative = inhibition, % at 57.5 µM; 410,000 tested, 4.5% active; in the data active means activity change below about -60%; inconclusive means no clear call, values can overlap the other calls; inactive means above about -39%
#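 Human foreskin fibroblasts infected with luciferase-reporter HCMV at MOI 1 PFU/cell, compounds at two doses. Luciferase measured 72 h post infection; normalized to buffer-only basal and Salinomycin (10uM) controls.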
# Pf growth 48h = Primary qHTS for delayed death inhibitors of the malarial parasite plastid, 48 hour incubation; P. falciparum luciferase growth in erythrocytes, 48 h; Potency, µM (top dose mostly 28.7 µM), for the others: at the highest dose activity change, negative = inhibition, usual class: inhibitors; 310,000 tested, 5.9% active; AID 504832, 2011; further: potency means the concentration at half of the fitted maximal effect
#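 Parasite viability was followed by luminescence of a genomically integrated firefly luciferase. Cultures held 0.1% parasitemia at 2% hematocrit (final), incubated under 5% CO2 at 37 C.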
# MARV entry inh = qHTS for inhibitors of binding or entry into cells for Marburg Virus | 300,000 tested, 1.8% active | AID 540276, 2011 | Marburg virus pseudotyped entry inhibition, cell reporter | Potency, µM (series often up to 37.8 µM), without a hit: at the top dose activity change, negative = inhibition, hits mostly inhibitors; calls by dose curve; tested in HEK293 cells; further: potency means the concentration at half of the fitted maximal effect
# Lassa entry inh = qHTS for Inhibitors of binding or entry into cells for Lassa Virus. Lassa virus pseudotype entry inhibition, cell reporter. Potency, µM (highest dose often 37.9 µM), inactives show top-dose activity change, negative = inhibition, most hits filed as inhibitors. 300,000 tested, 1.2% active. AID 540256, 2011; calls by dose curve; tested in HEK293 cells; further: potency means the concentration at half of the fitted maximal effect; nearly all actives have a fitted effect of over 50% in size
# Active calls of the source: *; ? = inconclusive; / = not tested or not shown; [ ] = dose if it differs, or a comment. Unless noted, the call rests on the fitted dose curve; in most records, active means well fitted inhibition curve with a large enough effect; inconclusive means small, poorly fitted or top-dose-only effect, or another doubt; inactive means no such curve, though single readings can be large or run the other way. On the % scale 0 is the no-effect control and ±100 the full control effect.
SMILES,Pf growth 96h,HCV inh,HCMV antiviral,Pf growth 48h,MARV entry inh,Lassa entry inh
CC1CCCCN1C(=O)Cn1cc(/C=C2/C(=O)Nc3ccccc32)c2ccccc21 (stereo not drawn),?,/,/,?,1%,/
Oc1ccc(C2C(c3ccccc3)=NN=C(c3ccccc3F)N2O)c(O)c1 (stereo not drawn),?,23%,-32,-15%,?,?
CCN(CC)C(=O)C1=C(C)N(CCCN2CCCC2=O)C(=O)C(CC(=O)NCCN2CCOCC2)C1 (stereo not drawn),/,/,-26,/,/,/
Cc1cc2nc(C(C)(C)C)c(Cc3ccccc3C(F)(F)F)n2c(C)c1Br,/,/,8,/,/,/
Cc1ccc2[nH]c(=O)c(CN(CCCN3CCOCC3)C(=O)Nc3ccc(Cl)cc3)cc2c1,0%,?,-7,3.7µM*,?,-29%
CCOc1ccc(Br)cc1CNCCN1CCOCC1,12µM*,21%,8,-25%,?,1%
COc1ccc(NC(=O)c2ccc3c(=O)n4nc(Nc5cc(C)ccc5C)sc4nc3c2)cc1,/,/,?,/,/,21%[46.1 µM]
CCSc1cc(N2CCCC2)nc(-c2cccc(C)c2)n1,4%,?,-62*,-1%,?,?
CC=COC(=O)N[C@@H](c1ccccc1)[C@]1(C(C)=O)CCCC1=O,/,/,/,/,-6%[14.2 µM],?
O=C(NC(=S)Nc1ccc(N2CCOCC2)cc1)c1cccs1,0%,-18%,79,45%,/,/
CCOc1c(OC(C)=O)ccc(/C=C/c2ccc3cccc(OC(C)=O)c3n2)c1[N+](=O)[O-],8.3µM*,8.9µM*,26,6.6µM*,10%,?
Cc1ccc(C)c(OCc2nnc(NC(=O)c3ccco3)s2)c1,10µM*,2%,1,8%,1%[46.1 µM],2%
C1=C(CCNc2ncnc3c2[nH]c2ccccc23)CCCC1,0.26µM*,1.1µM*,-91*,?,?,?
COC(=O)c1scc(C)c1NC(=O)Nc1ccccc1,30%,19%,-99*,-4%,-3%[46.1 µM],1%
CCCC1NC(=O)c2cc3ccccc3cc2-n2c1nc1cc(Cl)ccc1c2=O (stereo not drawn),/,/,20,/,/,/
O=C(Nc1sc2c(c1C(=O)O)CCCCC2)c1ccccc1,?,?,11,-1%,7.1µM*,?
CS(=O)(=O)Nc1cccc(NC(=O)C2Cc3c(-c4cccc(F)c4)ccnc3O2)c1 (stereo not drawn),/,/,-78*,/,/,/
O=C1CN(S(=O)(=O)c2ccc(Cl)cc2C(F)(F)F)CCN1,?,13%,-60*,0%,21%[46.1 µM],3%
COc1ccc(C(=O)Nc2ncccc2C)cc1S(=O)(=O)N1CCCc2ccccc21,23%,1%,-8,-14%,26%,5%
CC(=O)OC(C(=O)N1CCN(c2ccc(F)cc2)CC1)c1ccccc1 (stereo not drawn),12µM*,7%,-15,32%,-6%[46.1 µM],-1%
Nc1nc2ccccc2n1/N=C/c1ccc(Br)cc1,10µM*,?,35,-77%,20%,20%
COc1ccccc1CNC(=O)C(NS(=O)(=O)c1ccc2c(c1)CCN2C(C)=O)C(C)C (stereo not drawn),/,/,5,/,3%[46.1 µM],4%[46.1 µM]
CCCn1c(=N)n(CC(=O)c2ccc([N+](=O)[O-])cc2)c2ccccc21,6%,13µM*,1,?,?,-5%
COCCCNC(=O)[C@@H](C)N1Cc2ccc(-c3cccc(F)c3)nc2C1=O,/,/,-22,/,/,/
O=C(NC(=S)Nc1ccc(CN2CCOCC2)cc1)c1ccc([N+](=O)[O-])cc1,?,9%,32,-5%,/,/
SMILES,Pf growth 96h,HCV inh,HCMV antiviral,Pf growth 48h,MARV entry inh,Lassa entry inh
COc1ccc(C)cc1NC(=O)CSc1nc2ccccc2nc1N1CCCCC1,20%,-21%,34,4.1µM*,/,/
Cc1ccnc2c(N3C(=O)C4C5c6ccccc6C(c6ccccc65)C4C3=O)cccc12 (stereo not drawn),5.2µM*,?,?,?,?,21µM*
COc1ccc(C(=O)N2CCc3c([nH]c4ccccc34)C2C(F)(F)F)cc1 (stereo not drawn),?,?,-60*,?,/,/
CC(C)Cc1nc(Nc2ccccc2C#N)c2nnn(Cc3ccccc3)c2n1,?,16µM*,-28,?,?,?
CCOc1cccc(C2c3c(oc4ccccc4c3=O)C(=O)N2c2nc(C)c(C(=O)OC)s2)c1 (stereo not drawn),/,/,7,/,5%[46.1 µM],-1%[46.1 µM]
O=C(N/N=C/c1ccccn1)c1ccc(Cl)cc1,14%,7%,-97*,15µM*,?,?
O=c1[nH]c(=S)[nH]c(O)c1N=Nc1ccc2c(c1)OCO2,33%,2%,?,42%,?,?
COc1cc2c(cc1OC)C(c1ccc(-c3ccccc3Cl)o1)=NCC2,/,5.6µM*,-19,?,21µM*,?
CN(c1ccccc1)S(=O)(=O)c1cccc(NC(=O)c2nn(C)c(=O)c3ccccc23)c1,?,4.5µM*,-25,?,/,/
O=C1CN(C(=O)CN2C(=O)NC(c3ccccc3)(c3ccccc3)C2=O)c2ccccc2N1,/,10%,-9,/,/,/
Cc1ccc(C(=O)Nc2ccc(F)cc2)cc1S(=O)(=O)N1CCCCCC1,/,/,-101*,/,/,?
COc1ccc(NC(=O)COc2ccccc2Cc2ccccc2)cn1,?,?,-9,?,?,?
CCN1C(=O)[C@H]2[C@@H](c3ccc(-c4ccc(OC)cc4)c(OC)c3)N[C@@](Cc3ccccc3)(C(=O)OC)[C@H]2C1=O,/,?,19,/,/,/
Oc1c(C(c2ccccc2F)N2CCOCC2)sc2nc(-c3ccco3)nn12 (stereo not drawn),/,/,9,/,/,6%[46.1 µM]
Cc1cc(N=O)no1,/,/,4,/,/,/
COc1ccc(-c2cc(C(F)(F)F)nc(SCC(=O)N3CCC(C)CC3)n2)cc1,/,/,-3,/,-16%[46.1 µM],8%[46.1 µM]
Cc1cccc(CN(CC(=O)N/N=C/c2cccs2)S(=O)(=O)c2ccc(Cl)cc2)c1,?,11µM*,-16,-1%,?,?
Fc1ccc(N2CCN(c3nc4ccccc4c4nc(-c5cccnc5)nn34)CC2)cc1,/,/,-1,/,7%[46.1 µM],/
COc1cc(/C=C(\C#N)C(=O)Nc2ccc(SC(F)F)cc2)cc(OC)c1OC,5.2µM*,-23%,32,/,2%,12%
CN(c1ccccc1)S(=O)(=O)c1cccc(NC(=O)COc2cccc([N+](=O)[O-])c2)c1,-19%,?,?,13µM*,-25%,-20%
CC(=O)NC(CC(=O)NNC(=O)COc1c(C)cccc1C)c1ccccc1 (stereo not drawn),/,20%,18,/,17%,10%
